Our source for the nuclei count, normalised and p53-positive nuclei, normalised values is PubChem BioAssay AID1508601 (ICCB-Longwood Screening Facility, Harvard Medical School, 2020).

Assay [1] in a line: p53 stabilisation in HPV-positive human cells, imaging, p53-positive nuclei imaging, 24 h, 48 h (AID 1508601). Conditions: 24/48 h.
Assay [2] addresses Cellular tumor antigen p53 (Homo sapiens) (UniProt P04637). Described as above. As to conditions: 24/48 h, stronger effect = higher value.
[3] abbreviates: measured here: cell number at 24 h, Library stock concentration: 3.33 mM.
The mark [4] stands for this setting: measured here: cell number at 48 h, Library stock concentration: 3.33 mM.
[5] abbreviates: Library stock concentration: 3.33 mM.
Where [6] appears, read: measured here: p53 positive nuclei at 24 h, Library stock concentration: 3.33 mM.
The mark [7] stands for this setting: measured here: cell number at 24 h, Library stock concentration: 80 uM.
The mark [8] stands for this setting: measured here: cell number at 24 h, Library stock concentration: 400 uM.
The mark [9] stands for this setting: measured here: cell number at 24 h, Library stock concentration: 2 mM.
Where [10] appears, read: measured here: cell number at 24 h, Library stock concentration: 10 mM.
Setting [11] is: measured here: cell number at 48 h, Library stock concentration: 80 uM.
[12] abbreviates: measured here: cell number at 48 h, Library stock concentration: 400 uM.
[13] abbreviates: measured here: cell number at 48 h, Library stock concentration: 2 mM.
Setting [14] is: measured here: cell number at 48 h, Library stock concentration: 10 mM.
[15] abbreviates: Library stock concentration: 80 uM.
Setting [16] is: Library stock concentration: 400 uM.
Setting [17] is: Library stock concentration: 2 mM.
Where [18] appears, read: Library stock concentration: 10 mM.
Setting [19] is: measured here: p53 positive nuclei at 24 h, Library stock concentration: 80 uM.
Setting [20] is: measured here: p53 positive nuclei at 24 h, Library stock concentration: 400 uM.
Setting [21] is: measured here: p53 positive nuclei at 24 h, Library stock concentration: 2 mM.
[22] abbreviates: measured here: p53 positive nuclei at 24 h, Library stock concentration: 10 mM.
The mark [23] stands for this setting: measured here: cell number at 24 h, concentration not given here.
The mark [24] stands for this setting: measured here: cell number at 48 h, concentration not given here.
[25] abbreviates: measured here: p53 positive nuclei at 24 h, concentration not given here.

About 85 (1%) of roughly 5,700 compounds were called active. Cut-off read from the data, not from the text of the source: active = p53-positive nuclei above about 36% (passing the limit was not always enough); inactive = the rest. This excerpt belongs to a sample that is enriched for actives.

Chain of Cellular tumor antigen p53 (Homo sapiens) (P04637 whole entry, looked up): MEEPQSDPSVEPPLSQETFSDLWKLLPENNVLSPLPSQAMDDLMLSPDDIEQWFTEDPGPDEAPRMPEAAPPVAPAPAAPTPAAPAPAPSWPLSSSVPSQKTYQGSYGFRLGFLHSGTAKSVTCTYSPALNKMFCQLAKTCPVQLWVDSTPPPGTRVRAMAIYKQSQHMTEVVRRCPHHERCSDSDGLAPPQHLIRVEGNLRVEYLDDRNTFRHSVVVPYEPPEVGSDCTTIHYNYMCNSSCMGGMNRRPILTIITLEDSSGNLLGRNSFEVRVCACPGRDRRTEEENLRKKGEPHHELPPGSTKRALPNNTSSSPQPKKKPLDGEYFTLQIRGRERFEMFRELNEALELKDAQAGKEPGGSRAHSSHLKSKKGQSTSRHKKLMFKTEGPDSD

As for `CCN(CC)Cc1ccc2cc(COC(=O)Nc3ccc(C(=O)NO)cc3)ccc2c1`, the nuclei count, normalised stood at 39.9% in assay [1] (setting [3]) and 22.6% in assay [1] (setting [4]). The values for the p53-positive nuclei, normalised in assay [2] (setting [5]) and in assay [2] (setting [6]) were 95.7% (active) and 67.1%, respectively.
As for `CCN1CCN(Cc2ccc(Nc3ncc4c(n3)N(C)c3ccccc3C(=O)N4C)cc2C(F)(F)F)CC1`, the nuclei count, normalised came out at 77.9% in assay [1] (setting [7]); 81% in assay [1] (setting [8]); 52.5% in assay [1] (setting [9]); 35.9% in assay [1] (setting [10]); 81.7% in assay [1] (setting [11]); 83.6% in assay [1] (setting [12]). In addition, the results for the nuclei count, normalised in assay [1] (setting [13]) and in assay [1] (setting [14]) were 35.4% and 19.9%, respectively. Moreover, the p53-positive nuclei, normalised is -0.0235% (inactive) in assay [2] (setting [15]); -0.051% (inactive) in assay [2] (setting [16]); 1.78% (inactive) in assay [2] (setting [17]); 22.4% (inactive) in assay [2] (setting [18]); -0.148% in assay [2] (setting [19]); -0.0416% in assay [2] (setting [20]). Moreover, the p53-positive nuclei, normalised in assay [2] (setting [21]) was -0.148%; in assay [2] (setting [22]), 33.5%.
As to `CC1CCO[C@H]2Cn3cc(C(=O)NCc4ccc(F)cc4F)c(=O)c(O)c3C(=O)N12` (stereo partly specified), the nuclei count, normalised in assay [1] (setting [3]) worked out at 106%; in assay [1] (setting [4]), 103%. The p53-positive nuclei, normalised in assay [2] (setting [5]) was -0.143% (inactive); in assay [2] (setting [6]), -0.188%.
On to `CCCCC[C@H](O)/C=C/[C@H]1C2CC(CO2)[C@@H]1C/C=C\CCCC(=O)O` (stereo partly specified), for which the nuclei count, normalised came out at 83.4% in assay [1] (setting [23]) and 84.7% in assay [1] (setting [24]). Also, the figures for the p53-positive nuclei, normalised in assay [2] (concentration not given here) and in assay [2] (setting [25]) were 0.109% (inactive) and 0.00988%, respectively.
In the same order, the values of `CCN(CC)C(=O)N1CCN(C)CC1` are 108%, 102%, 0.000717% (inactive) and -0.0826%.
On to `CN1CCN(C(=S)SSC(=S)N2CCN(C)CC2)CC1`, for which the nuclei count, normalised in assay [1] (setting [7]) turned out to be 108%; in assay [1] (setting [8]), 109%; in assay [1] (setting [9]), 60.3%; in assay [1] (setting [10]) it was 52.3%; in assay [1] (setting [11]), 109%; in assay [1] (setting [12]) it was 109%. For the same molecule, the nuclei count, normalised in assay [1] (setting [13]) was 53.9%; in assay [1] (setting [14]) it was 37.3%. For the same molecule, the p53-positive nuclei, normalised in assay [2] (setting [15]) is -0.131% (inactive); in assay [2] (setting [16]), -0.138% (inactive); in assay [2] (setting [17]), 39.2% (active); in assay [2] (setting [18]), 89.9% (active); in assay [2] (setting [19]), -0.116%; in assay [2] (setting [20]), -0.0641%. Besides, the values for the p53-positive nuclei, normalised in assay [2] (setting [21]) and in assay [2] (setting [22]) were 99.7% and 111%, respectively.
As for `CC(C)(CO)c1cc2cc(NC(=O)C3(c4ccc5c(c4)OC(F)(F)O5)CC3)c(F)cc2n1CC(O)CO` (stereo unspecified), the nuclei count, normalised was 99.2% in assay [1] (setting [7]); 104% in assay [1] (setting [8]); 106% in assay [1] (setting [9]); 118% in assay [1] (setting [3]); 113% in assay [1] (setting [10]); 105% in assay [1] (setting [11]). Further, the nuclei count, normalised in assay [1] (setting [12]) came out at 107%; in assay [1] (setting [13]), 110%; in assay [1] (setting [4]), 120%; in assay [1] (setting [14]) it was 111%. The p53-positive nuclei, normalised in assay [2] (setting [15]) is 0.0351% (inactive); in assay [2] (setting [16]), 0.0964% (inactive); in assay [2] (setting [17]) it was -0.0537% (inactive); in assay [2] (setting [5]), -0.0559% (inactive); in assay [2] (setting [18]) it was 0.115% (inactive); in assay [2] (setting [19]) it was 0.0925%. Further, the p53-positive nuclei, normalised in assay [2] (setting [20]) was 0.0862%; in assay [2] (setting [21]), -0.0708%; in assay [2] (setting [6]) it was -0.244%; in assay [2] (setting [22]), 0.119%.
On to `O=C(c1cc(-c2cncnc2)nc2cc(F)ccc12)N1CCCC1Cc1cccnc1` (stereo unspecified), for which the results for the nuclei count, normalised in assay [1] (setting [23]) and in assay [1] (setting [24]) were 109% and 110%, respectively. Further, the p53-positive nuclei, normalised in assay [2] (concentration not given here) is 0.0107% (inactive); in assay [2] (setting [25]) it was 0.143%.
With `O=C1CN2Cc3c(ccc(Cl)c3Cl)N=C2N1`, the nuclei count, normalised is 88.7% in assay [1] (measured here: cell number at 24 h, Library stock concentration: 46 uM); 80.4% in assay [1] (measured here: cell number at 24 h, Library stock concentration: 278 uM); 83.9% in assay [1] (measured here: cell number at 24 h, Library stock concentration: 1.67 mM); 57.2% in assay [1] (setting [3]); 75.8% in assay [1] (setting [10]); 45.1% in assay [1] (measured here: cell number at 48 h, Library stock concentration: 46 uM). In addition, the nuclei count, normalised in assay [1] (measured here: cell number at 48 h, Library stock concentration: 278 uM) was found to be 38.3%; in assay [1] (measured here: cell number at 48 h, Library stock concentration: 1.67 mM), 40.9%; in assay [1] (setting [4]), 24.8%; in assay [1] (setting [14]), 40.2%. Besides, the p53-positive nuclei, normalised is 85.8% (active) in assay [2] (Library stock concentration: 46 uM); 88.2% (active) in assay [2] (Library stock concentration: 278 uM); 89.8% (active) in assay [2] (Library stock concentration: 1.67 mM); 84.4% (active) in assay [2] (setting [5]); 87% (active) in assay [2] (setting [18]); 5.38% in assay [2] (measured here: p53 positive nuclei at 24 h, Library stock concentration: 46 uM). Further, the p53-positive nuclei, normalised in assay [2] (measured here: p53 positive nuclei at 24 h, Library stock concentration: 278 uM) is 6.86%; in assay [2] (measured here: p53 positive nuclei at 24 h, Library stock concentration: 1.67 mM), 6.48%; in assay [2] (setting [6]), 11%; in assay [2] (setting [22]), 6.76%.
For the molecule `O=C1OC2(c3ccc(O)cc3Oc3cc(Oc4ccc(O)cc4)ccc32)c2ccccc21` (stereo unspecified), the results for the nuclei count, normalised in assay [1] (setting [23]) and in assay [1] (setting [24]) were 105% and 107%, respectively. The p53-positive nuclei, normalised in assay [2] (concentration not given here) is -0.0688% (inactive); in assay [2] (setting [25]) it was -0.118%.
